Results filed as inconclusive are left out. The source made the active and inactive calls. The call rests on the fitted dose curve; in most records, active means well fitted inhibition curve with a large enough effect; inconclusive means small, poorly fitted or top-dose-only effect; inactive means flat fitted curve, though single readings scatter.
Legend:
Assay in all cases: Cytotoxic Profiling of Annotated Libraries Using Quantitative High-Throughput Screening (AID 1296008); further: nearly all actives have a fitted effect of over 60% in size
Conditions in all cases: Five cell lines viability, CellTiter-Glo ATP luminescence, 48-72 h; max response: stronger effect = lower value
[1] = tested on: CRL-7250
Procedure, shortened: (§1)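 Cytotoxicity was measured as CellTiter-Glo ATP luminescence, read after 10 min at room temperature. Compound treatment of the cells lasted 48 or 72 hr at 37 degrees Celsius in a qHTS format.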

[2] = tested on: HEK293
Procedure, shortened: as §1

[3] = tested on: HaCat
Procedure, shortened: as §1

[4] = tested on: KB-3-1
Procedure, shortened: as §1

[5] = tested on: NIH3T3
Procedure, shortened: as §1

Measured: max response
On the % scale 0 is the no-effect control and ±100 the full control effect.

COC(=O)c1ccccc1O[C@@H]1O[C@H](CO[C@@H]2OC[C@@H](O)[C@H](O)[C@H]2O)[C@@H](O)[C@H](O)[C@H]1O
inactive: [1] 0.973% | [2] 4.14% | [3] | [4] -2.26% | [5]

CCC(C)(C)C1CCc2c(sc(NC(=O)c3ccc(Br)cc3)c2C#N)C1 (stereo not given)
inactive: [1] -2.34% | [2] 2.37% | [3] | [4] | [5] 3.88%

CC(=O)OC[C@]12[C@@H](OC(=O)c3ccoc3)C[C@@H]3[C@@H](OC(C)=O)[C@]1(OC3(C)C)[C@@](C)(O)C[C@H](OC(=O)c1ccoc1)[C@@H]2OC(=O)c1ccoc1
inactive: [1] -3.29% | [2] -2.85% | [3] | [4] 2.58% | [5]

O=C1OC(c2ccc(O)cc2)C(O)=C1Cc1ccccc1 (stereo not given)
inactive: [1] 3.91% | [2] 0.741% | [3] | [4] | [5] 4.9%

C=C1CCC2[C@](C)(CCC[C@]2(C)C(=O)O)[C@H]1CC/C(C)=C/C(=O)OC (stereo not given in full)
inactive: [1] -5.17% | [2] -8.16% | [3] | [4] | [5] 0.39%

CC1=C(CO)CC(C(C)C2CCC3C4CC=C5CC(OC6OC(COC7OC(CO)C(O)C(O)C7O)C(O)C(O)C6O)CC(O)C5(C)C4CCC23C)OC1=O (stereo not given)
inactive: [1] | [2] -8.19% | [3] | [4] -0.551% | [5]

CC(=O)/C=C/C1(O)C(C)=CC(=O)CC1(C)C (stereo not given)
inactive: [1] -1.97% | [2] -3.4% | [3] | [4] -2.68% | [5]

COc1c2c(c(C)c3c1C(=O)OC3)OC1(C)CC(O)C34OC(O)(CCC3(C)C1C2)OC4(C)C (stereo not given)
inactive: [1] | [2] -9.5% | [3] | [4] 7.14% | [5] 2.29%

CC(C)c1ccc2c(c1)C(O)CC1C(C)(C(=O)O)CCCC21C (stereo not given)
inactive: [1] -4.34% | [2] 2.95% | [3] | [4] -15.9% | [5] -2.12%

Cc1cn(-c2cc(NC(=O)c3ccc(C)c(Nc4nccc(-c5cnccn5)n4)c3)cc(C(F)(F)F)c2)cn1
inactive: [1] -3.34% | [2] -20.5% | [3] | [4] -2.9% | [5]

C=C(C(=O)OC)[C@]12O[C@@](C)(CC[C@@]3(O)/C(=C\C)C(=O)O[C@]3(C)C[C@@H]1OC(=O)C(CO)CN1CCCC1C(=O)O)CC2=O (stereo not given in full)
inactive: [1] | [2] -8.55% | [3] | [4] | [5]

C[C@H]1/C=C/C=C/C=C/C=C/C=C/[C@@H](O)[C@H](C(=O)O)[C@H](O)C[C@H](O)CCC[C@H](O)C[C@H](O)C[C@H](O)[C@@H](C)C(=O)O[C@@H]1C
inactive: [1] | [2] 1.51% | [3] 2.29% | [4] 7.54% | [5]

C=C1C(O)CC2C(C(=O)O)=COC(OC3OC(CO)C(O)C(O)C3OC(=O)/C=C\c3ccc(O)cc3)C12 (stereo not given)
inactive: [1] 0.287% | [2] -11.5% | [3] | [4] 0.941% | [5]

O=C(O)/C=C/c1ccc(O[C@@H]2O[C@H](CO)[C@@H](O)[C@H](O)[C@H]2O)cc1
inactive: [1] | [2] -0.219% | [3] | [4] | [5]

Cc1ccc(Nc2nnc(-c3ccc([N+](=O)[O-])cc3)o2)cc1Cl
inactive: [1] | [2] -16.7% | [3] | [4] -2.92% | [5]

CC(=O)O[C@@H]1C=C2[C@H](CC[C@@]3(C)[C@@]2(O)CC[C@H]2Cc4c([nH]c5ccccc45)[C@@]23C)O[C@@H]1C(C)(C)O
inactive: [1] -3.54% | [2] -5.86% | [3] | [4] 6.54% | [5] 3.65%

O=C(OC[C@H]1O[C@@H](Oc2ccccc2COC(=O)C2(O)C=CCCC2O)[C@H](O)[C@@H](O)[C@@H]1O)c1ccccc1 (stereo not given in full)
inactive: [1] | [2] -3.05% | [3] 3.77% | [4] 1.49% | [5]

O=C(O)CCc1cc2ccoc2cc1O[C@@H]1O[C@H](CO)[C@@H](O)[C@H](O)[C@H]1O
inactive: [1] | [2] 1.52% | [3] 0.684% | [4] | [5]

COc1ccc(OC2OC(CO[C@@H]3O[C@@H](C)[C@H](O)[C@@H](O)[C@H]3O)C(O)C(O)C2O)cc1OC (stereo not given in full)
inactive: [1] 3.33% | [2] -0.0887% | [3] | [4] 5.53% | [5]

Reference: PubChem BioAssay (NCATS)
